PubChem BioAssay (NCI)
Compounds without any hit were thinned out: in the full panel of roughly 83,000, 20% have a hit.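 Negative percent growth values reflect cell death: -40 means 40% of the cells present at the start died, and -100 means all died.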 Values without a mark were called inactive. Active and inactive are the calls of the source. The calls were made as follows: active = growth percent below 10; inactive = the rest.

What was measured:
Test in all cases: NCI-60 one-dose screen, 48 h (100 = growth as untreated, 0 = no growth, -100 = all killed)
Settings in all cases: 10 µM unless noted
[1] = tested on: DU-145 prostate
[2] = tested on: K-562 leukemia
[3] = tested on: MALME-3M melanoma
[4] = tested on: MDA-MB-231 breast
[5] = tested on: RXF 393 renal
[6] = tested on: SF-268 CNS
[7] = tested on: SF-295 CNS
[8] = tested on: SF-539 CNS
[9] = tested on: UACC-257 melanoma
[10] = tested on: M14 melanoma
[11] = tested on: HCT-15 colon
[12] = tested on: HT29 colon
[13] = tested on: SNB-75 CNS
[14] = tested on: SNB-19 CNS
[15] = tested on: U251 CNS
[16] = tested on: PC-3 prostate
[17] = tested on: SK-MEL-5 melanoma
[18] = tested on: UACC-62 melanoma
[19] = tested on: LOX IMVI melanoma
[20] = tested on: SK-MEL-28 melanoma

SMILES | growth [1] | growth [2] | growth [3] | growth [4] | growth [5] | growth [6] | growth [7] | growth [8] | growth [9] | growth [10] | growth [11] | growth [12] | growth [13] | growth [14] | growth [15] | growth [16] | growth [17] | growth [18] | growth [19] | growth [20]
COc1ccc(N=c2nc3sc4cc(Cl)ccc4n3c(N)c2C#N)cc1 | 105% | 98.9% | 77.4% | 76.4% | 52% | 60.1% | -3.63% (active) | 103% | 61.6% | 70.6% | 99.5% | 36.1% | 36.9% | 82% | 79% | 58.5% | 14.9% | 69.3% | 83% | 45.8%
COc1ccc(C(=O)/C=C/C23c4ccccc4C(c4ccccc42)C2C(=O)NC(=O)C23)cc1 (stereo not given) | 97.4% | 86.3% | 98% | 94.9% | 95.9% | 90.5% | 106% | 89.9% | 89.4% | 105% | 91.3% | 97.3% | 85% | 92.6% | 93.7% | 102% | 95.9% | 90.6% | 90.1% | 108%
CCOC(=O)C1C(=O)C=C(c2cnccn2)CC1c1ccc(OC)c(OC)c1 (stereo not given) | 105% | 81.3% | 100% | 110% | 114% | 102% | 95.1% | 95.7% | 81.8% | 85.5% | 98.9% | 93.1% | 105% | 102% | 99.5% | 70.4% | 103% | 101% | 100% | 102%
Cc1nc(Nc2ccccn2)sc1C(=O)/C=C/c1ccc(Br)cc1 | 66.7% | 13.3% | 77.1% | 71.1% | 78.4% | 78.8% | 72.8% | 84.7% | 95.7% | 80.7% | 30.4% | 25.9% | 40.2% | 69.2% | 59.8% | 56.3% | 84.7% | 61.5% | 32.2% | 99.6%
CS(=O)(=O)c1ccc(-c2nc3cc(Cl)ccc3n2CC(=O)NO)cc1 | 101% | 95.7% | 108% | 93.8% | 94.9% | 89.2% | 98% | 101% | 102% | 93.6% | 102% | 95.6% | 73.7% | 96.4% | 93.1% | 95.7% | 103% | 92.6% | 97.9% | 100%
O=C1Nc2ccc(Cl)cc2/C1=N/N=C/c1c[nH]c2ccccc12 | 64.2% | 88.4% | 82.8% | 64.3% | 62.7% | 76.2% | 103% | 82.6% | 98.8% | 72% | 66.9% | 86.9% | 58.1% | 86.3% | 70.9% | 93.8% | 87.7% | 43.1% | 74% | 102%
N#Cc1c(Oc2ccc([N+](=O)[O-])cc2)nc2sc3cc(Cl)ccc3n2c1=N | 105% | 118% | -10.6% (active) | 97.3% | 32.6% | 64.9% | 76.4% | 106% | 57.6% | 78% | 102% | 33.4% | 29.7% | 74.8% | 75.9% | 76.7% | 58.1% | 79.3% | 92.1% | 84.1%
C=C(Cl)COC(=O)C(C)(C)O | 102% | 93.7% | 98.7% | 121% | 111% | 101% | 102% | 102% | 92.2% | 103% | 102% | 92.8% | 84.6% | 105% | 100% | 92.8% | 106% | 111% | 94.8% | 97.7%
c1ccc2c(c1)nc(-n1ccnc1)c1nc3ccccc3n12 | 76.9% | 88.1% | 92.9% | 72.3% | 64.9% | 37.9% | 83.7% | 66% | 82.3% | 93.1% | 82.7% | 74% | 70% | 42.8% | 61.5% | 68% | 68.9% | 72% | 71% | 82.5%
CC(C)N(CCOC(=O)Nc1ccccc1Cl)C(C)C | 105% | 104% | 104% | 106% | 108% | 101% | 104% | 104% | 99.1% | 99.5% | 108% | 97.1% | 107% | 98.6% | 98.8% | 74% | 97.5% | 96.4% | 101% | 110%
Cc1ccc(/C(=N\N=C(N)N)c2ccccc2)cc1 | 10.4% | 0.175% (active) | 61.8% | 2.26% (active) | 10.4% | 36.1% | 1.44% (active) | -24.2% (active) | 59% | -43.5% (active) | -4.22% (active) | 3.12% (active) | 28.5% | 9.71% (active) | 12.7% | 14.1% | -13.4% (active) | 20.7% | 28.3% | 64.4%
Cc1ccc2c(n1)C(=O)C(Oc1ccc(F)cc1)=CC2=O | 114% | 20% | 93.9% | 105% | 107% | 90.8% | 101% | 95.9% | 95.5% | 103% | 81.8% | 108% | 83% | 110% | 95.3% | 98.9% | 91.4% | 99.7% | 88.5% | 113%
Cc1ccc(Nc2ccc(Nc3ccc(C)cc3S(=O)(=O)O)c3c2C(=O)c2ccccc2C3=O)c(S(=O)(=O)O)c1 | 102% | 100% | 101% | 95.6% | 107% | 103% | 101% | 102% | 112% | 88% | 103% | 98.4% | 85.3% | 108% | 107% | 83% | 102% | 97.3% | 102% | 107%
N=C(N)c1ccc(-c2ccc(-c3ccc(Cl)cn3)s2)cc1 | 37.6% | -9.89% (active) | 77.9% | -46.5% (active) | 52% | 79.8% | -41.4% (active) | 40.2% | 94.2% | 3.24% (active) | -46% (active) | 0.247% (active) | 62% | 65.7% | -24.7% (active) | 56.3% | 70.5% | 89.7% | -82.1% (active) | 76.4%
O=C(c1ccccc1)c1ccc(N2C(=O)C3C4c5ccccc5C(/C=C/C(=O)c5ccccn5)(c5ccccc54)C3C2=O)cc1 (stereo not given) | 21.4% | 15.9% | -18.2% (active) | -8.96% (active) | -48.5% (active) | 43.4% | 10.8% | -10.9% (active) | 43.6% | 21.3% | -21.7% (active) | 9.38% (active) | 46.7% | 28.2% | 2.15% (active) | 28.4% | 49.7% | 21% | -76.6% (active) | 13.4%
